Source: PubChem BioAssay (several laboratories)
BH1578 lux ind: inducers of Vibrio cholerae quorum light production without autoinducers; V. cholerae BH1578 lux reporter, luminescence, 6 h; activation, % at 18.7 µM; hit rate 0.16% among 350,000; AID 588436; in the data active means activation mostly above about 9.7%, no sharp cut-off; inconclusive means no clear call, values can overlap the other calls; inactive means mostly below about 3.7%
BoNT F protease: BoNT F light chain protease inhibition; hit rate 0.22% among 360,000; Multiplex microsphere protease cleavage assay, flow cytometry; AID 588497; inhibition, % at 10 µM; in the data active means inhibition above about 35%, passing the limit was not always enough; inconclusive means no clear call, values can overlap the other calls; further: plate controls were buffer without enzyme for full effect and enzyme alone for no effect
Anthrax LF inh2: inhibitors of Bacillus anthracis lethal factor protease | hit rate 0.12% among 360,000 | inhibition, % at 10 µM | P15917 | multiplex microsphere protease cleavage assay, LF; further: plate controls were buffer without enzyme for full effect and enzyme alone for no effect
Bead autofluor: compound fluorescence in toxin protease inhibitor counterscreen; hit rate 3.1% among 360,000; fluorescence intensity (no concentration beside the values); compound autofluorescence counterscreen, microsphere flow cytometry; hits give high values; AID 624483; in the data active means fluorescence intensity above about 16000; inconclusive means no clear call, values can overlap the other calls
BoNT-A LC inh2: inhibitors of Botulinum neurotoxin A light chain protease; inhibition, % at 10 µM; multiplex microsphere protease substrate cleavage, flow cytometry; hit rate 0.17% among 360,000; AID 588499; further: plate controls were buffer without enzyme for full effect and enzyme alone for no effect
Active calls of the source: *; i = inactive; ? = inconclusive; · = no result shown. Most compounds without a hit are left out; they make up all but 3.5% or so of the library. Unless noted, no stated cut-off is given here; in the data, active means inhibition above about 30%; inconclusive means no clear call, values can overlap the other calls; inactive means below that.

SMILES	BH1578 lux ind	BoNT F protease	Anthrax LF inh2	Bead autofluor	BoNT-A LC inh2
COc1cc(Cl)ccc1OCc1cc(C(=O)NCCCN2CCCC2=O)no1	-0.3	-2.1	0.5	5012	0.1
CCOC(=O)C1CCC2(CC1)C(C#N)=C(N)Oc1n[nH]c(C)c12 (configuration not stated)	0.2	-3.0	1.1	20477*	-2.4
CCOc1ccc(N2CC(C(=O)Nc3ccncc3)CC2=O)cc1 (configuration not stated)	0.9	-5.5	-2.1	6757	-2.3
O=c1c2cc(N3CCOCC3)ccc2[nH]c(=S)n1Cc1cccc(Cl)c1	-2.4	-1.3	-0.6	23197*	0.1
CCN1C(=O)C2(C(C#N)=C(N)Oc3n[nH]c(-c4ccccc4)c32)c2ccccc21 (configuration not stated)	i	-0.5	-1.2	16247*	0.1
O=C(CCCN1C(=O)CCC1=O)Nc1ccc(Br)cc1F	-0.1	0.0	-0.1	23503*	0.4
COc1cc(Cl)c(C)cc1NC(=O)CCCN1C(=O)CCC1=O	-1.8	-1.5	-2.8	19155*	0.7
c1ccc(C2OC3c4cccc5cccc(c45)C3N2c2ccccc2)cc1 (configuration not stated)	i	-3.9	-4.3	22884*	?
CCN(CC)S(=O)(=O)c1ccc(NC(=O)COC(=O)c2ccc(NC(=O)CC#N)cc2)cc1	-0.5	0.9	-3.6	4442	0.2
Cc1ccnc(SCc2cn3c(C)cc(C)nc3n2)n1	1.6	-2.6	-7.4	4183	-0.5
Cn1c(=O)n(Cc2ccccc2)c(=O)c2c1nc1n2CCCN1CCc1ccccc1	-1.7	-2.6	-4.9	23593*	?
Cc1ccccc1-c1nc(CN2CCCC(C(=O)NCc3cccnc3)C2)c(C)o1 (configuration not stated)	i	-7.7	-1.7	24766*	?
COc1cccc(C(=O)Nc2ccc3c(c2)C(=O)N(CCC(=O)O)C3=O)c1	-2.2	0.1	-1.3	20871*	?
C[C@H](CO)N1C[C@H](C)[C@@H](CN(C)C(=O)Nc2ccc3c(c2)OCO3)Oc2ccc(NC(=O)Cn3cnnn3)cc2C1=O	-0.6	-4.1	-4.3	3980	-0.3
CCOC(=O)c1ccc2c(c1)nc(COc1ccc(OC)cc1)n2CC	-0.2	0.8	-0.6	16133*	1.9
O=C(Cn1cnc2c(cnn2-c2ccccc2Cl)c1=O)N1CCc2ccccc21	-0.3	5.7	-0.8	21755*	3.4
C=CCn1c(C(CCC(C)C)CC(C)(C)O)n[nH]c1=S (configuration not stated)	-1.0	-5.7	-0.1	24772*	-4.4
C[C@@H](NC(=O)c1nc[nH]c1C(=O)NCc1ccccc1)c1ccccc1	-0.3	3.4	-8.2	3649	0.0
c1ccc(CNc2ncnc3c2cnn3-c2ccccc2)cc1	i	-5.5	-2.1	16180*	-0.2
O=C1CC(=O)C(n2cncn2)C(c2cccc(Cl)c2)C1 (configuration not stated)	7.1	8.4	-0.9	21751*	3.7
O=C(CCCn1c(=S)[nH]c2ccsc2c1=O)NCc1ccco1	1.8	1.6	-4.5	19127*	1.3
Oc1ccc(CN2CCc3ccccc3C2)c2cccnc12	i	-12.0	-3.2	16689*	-2.2
Cc1ccc(-c2nnc(N3CC(C)OC(C)C3)c3ccccc23)cc1 (configuration not stated)	-0.2	-3.5	-1.1	2084	0.3
COc1ccc(C)cc1NC(=O)C(NC(=O)c1cc(OC)c(OC)c(OC)c1)C(C)C (configuration not stated)	-0.5	-1.5	-5.6	4423	0.0
CC(=O)/C(=C\N(C)C)Sc1ccc(C)cc1	-0.7	37.7*	?	3560	-0.7
SMILES	BH1578 lux ind	BoNT F protease	Anthrax LF inh2	Bead autofluor	BoNT-A LC inh2
CCOc1ccc(N(CC(=O)Nc2nccs2)S(=O)(=O)c2c(C)[nH]c(=O)[nH]c2=O)cc1	-0.4	-0.4	-0.4	4347	-0.5
CCc1ccc(OCC(=O)Nc2ccc(S(=O)(=O)N3CCCC3)cc2)c(Br)c1	-0.2	-4.6	-2.3	23390*	-3.2
COc1ccc2[nH]c(CN3CCC(n4nccc4NC(=O)C4CC4)CC3)c(C)c2c1	-0.2	0.1	0.1	4565	-1.4
O=C(Cn1nc(C(F)(F)F)c2c1CCC2)N1CCN(c2ccccc2)CC1	i	-1.3	-1.6	23434*	-2.1
Cc1onc(-c2c(Cl)cccc2Cl)c1C(N)=S	-0.2	-2.6	-8.2	4416	0.3
CC1CC(C)CN(C(=O)C2CCN(S(=O)(=O)c3cccc4cccnc34)CC2)C1 (configuration not stated)	-0.4	2.7	4.0	6029	2.0
CCc1nnc(NC(=O)CCC(=O)NC2CCCCCCC2)s1	i	-8.7	4.0	6871	-2.5
CCOC(=O)c1nnn(-c2ccccc2)c1C	i	-7.0	-0.8	24310*	?
